Measured values published in the supplement of paper PMC10849652.
About 8,800 targets were measured; listed, in parts, are those with a hit and a random draw of the rest. About 0.5% of all pairs of compound and target were hits. A number with no mark means an inactive call.

Tests used:
Experiment in all cases: log2 fold change, soluble protein after heating vs DMSO (PISA); higher = thermal stabilisation; K562 lysate, 10 uM; active = over 0.2 and 3.5 SD of the protein, either way, in both replicates (recomputed)
erlotinib = compound: C#Cc1cccc(Nc2ncnc3cc(OCCOC)c(OCCOC)cc23)c1 [erlotinib]
In short: (§1)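 Quantification was by TMTpro 16plex LC-MS/MS with equalised channel sums, applied to the supernatant after 21,000xg for 90 min. Samples were crude K562 extract at 1 mg/mL protein in PBS pH 7.4 with 1 mM MgCl2, treated with 10 μM compound for 30 min, heated for 3 min across 48°C-58°C, pooled and brought to 0.5% NP-40 at 4°C. Values are log-two fold changes in thermal stability relative to solvent controls, from duplicates.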

[1] = compound: C/C(=N\NC(=O)C1=CC(=CC=C1)S(=O)(=O)N2CCOCC2)/C3=C(C=CC(=C3)Cl)O
In short: as §1

[2] = compound: C1=CC(=CC=C1C2=NC3=C(N2)C=C(C=C3)C(=O)N)OC4=CC=C(C=C4)Cl
In short: as §1

[3] = compound: C1=CC2=C(C=CC(=C2)/C=C\3/C(=O)NC(=NCC4=CC=CS4)S3)N=C1
In short: as §1

[4] = compound: C1=CC2=NC=CN=C2C=C1/C=C/3\C(=O)NC(=O)S3
In short: as §1

[5] = compound: C1=CC=C(C=C1)C2=NC(=C(N2)C3=CC=NC=C3)C4=CC(=C(C=C4)Cl)O
In short: as §1

[6] = compound: C1=CC=C2C(=C1)C3=NNC4=CC=CC(=C43)C2=O
In short: as §1

[7] = compound: C1CCN(C1)C(=O)NC2=CC=CC(=C2)NC3=NC=C(C(=N3)NCCC4=CN=CN4)Br
In short: as §1

[8] = compound: C1CN(CCC1(CC2=CC=C(C=C2)Cl)N)C3=NC=NC4=C3C=CN4
In short: as §1

IRAK-1-4 Inhibitor I = compound: C1COCCN1CCN2C3=CC=CC=C3N=C2NC(=O)C4=CC(=CC=C4)[N+](=O)[O-] [IRAK-1-4 Inhibitor I]
In short: as §1

ibrutinib = compound: C=CC(=O)N1CCC[C@@H](n2nc(-c3ccc(Oc4ccccc4)cc3)c3c(N)ncnc32)C1 [ibrutinib]
In short: as §1

[9] = compound: CC(=O)c1cnc2ccc(-c3cc(Cl)c(O)c(Cl)c3)nc2c1N[C@H]1CC[C@H](CN(C)C)CC1
In short: as §1

ralimetinib = compound: CC(C)(C)Cn1c(N)nc2ccc(-c3[nH]c(C(C)(C)C)nc3-c3ccc(F)cc3)nc21 [ralimetinib]
In short: as §1

[10] = compound: CC(C)(O)CC(=O)NCCn1ccc2ncnc(Nc3ccc(Oc4cccc(C(F)(F)F)c4)c(Cl)c3)c21
In short: as §1

[11] = compound: CC(C)C1=C2N=C(C=C(N2N=C1)NCC3=CC=CC=C3)NCCCCCCN
In short: as §1

[12] = compound: CC1=C(C(CC(=O)N1)C2=CC=C(C=C2)C(F)(F)F)C(=O)NC3=C(C=C4C(=C3)C=NN4)F
In short: as §1

[13] = compound: CC1=C(C2=C(C=C1)C(=O)C3=CC=CC=C3N2CCCN)C
In short: as §1

[14] = compound: CC1=C(C=C(C=C1)NC(=O)C2=CC(=CC=C2)C(C)(C)C#N)NC3=CC4=C(C=C3)N=CN(C4=O)C
In short: as §1

[15] = compound: CC1=C(C=C(C=C1)NC(=O)C2=CC(=CC=C2)N(C)C)NC(=O)C3=CC=C(C=C3)O
In short: as §1

[16] = compound: CC1=CC=C(C=C1)SC2=C3C=C(SC3=CN=C2)C(=O)N
In short: as §1

UniProt Q8N511, sequence (Q8N511 whole entry, looked up): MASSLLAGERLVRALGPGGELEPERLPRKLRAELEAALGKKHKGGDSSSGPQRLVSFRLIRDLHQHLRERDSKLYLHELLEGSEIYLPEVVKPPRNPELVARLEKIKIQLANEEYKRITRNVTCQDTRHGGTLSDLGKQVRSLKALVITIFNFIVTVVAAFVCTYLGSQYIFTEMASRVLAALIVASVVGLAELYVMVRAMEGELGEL
UniProt O95857, sequence (O95857 whole entry, looked up): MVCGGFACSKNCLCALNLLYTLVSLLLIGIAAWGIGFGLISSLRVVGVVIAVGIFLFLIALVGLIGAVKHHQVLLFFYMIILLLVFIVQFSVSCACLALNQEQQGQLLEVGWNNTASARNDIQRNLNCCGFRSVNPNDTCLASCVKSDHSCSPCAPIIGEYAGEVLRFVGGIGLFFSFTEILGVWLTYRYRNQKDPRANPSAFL
UniProt Q96S44, sequence (Q96S44 whole entry, looked up): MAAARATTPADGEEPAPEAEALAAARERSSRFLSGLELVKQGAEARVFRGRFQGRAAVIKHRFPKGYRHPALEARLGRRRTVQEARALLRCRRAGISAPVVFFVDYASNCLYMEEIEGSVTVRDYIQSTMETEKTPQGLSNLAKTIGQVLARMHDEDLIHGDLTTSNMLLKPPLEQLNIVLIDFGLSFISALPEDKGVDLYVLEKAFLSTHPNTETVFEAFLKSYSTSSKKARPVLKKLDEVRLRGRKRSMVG
UniProt P67936, sequence (P67936 whole entry, looked up): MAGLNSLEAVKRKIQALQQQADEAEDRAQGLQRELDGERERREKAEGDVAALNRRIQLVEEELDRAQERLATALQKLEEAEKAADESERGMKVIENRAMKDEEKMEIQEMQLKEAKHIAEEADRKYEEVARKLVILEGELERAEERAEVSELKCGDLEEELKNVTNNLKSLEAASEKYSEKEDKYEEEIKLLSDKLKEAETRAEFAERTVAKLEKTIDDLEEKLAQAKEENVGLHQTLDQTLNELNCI
UniProt Q14157, sequence (Q14157 whole entry, looked up): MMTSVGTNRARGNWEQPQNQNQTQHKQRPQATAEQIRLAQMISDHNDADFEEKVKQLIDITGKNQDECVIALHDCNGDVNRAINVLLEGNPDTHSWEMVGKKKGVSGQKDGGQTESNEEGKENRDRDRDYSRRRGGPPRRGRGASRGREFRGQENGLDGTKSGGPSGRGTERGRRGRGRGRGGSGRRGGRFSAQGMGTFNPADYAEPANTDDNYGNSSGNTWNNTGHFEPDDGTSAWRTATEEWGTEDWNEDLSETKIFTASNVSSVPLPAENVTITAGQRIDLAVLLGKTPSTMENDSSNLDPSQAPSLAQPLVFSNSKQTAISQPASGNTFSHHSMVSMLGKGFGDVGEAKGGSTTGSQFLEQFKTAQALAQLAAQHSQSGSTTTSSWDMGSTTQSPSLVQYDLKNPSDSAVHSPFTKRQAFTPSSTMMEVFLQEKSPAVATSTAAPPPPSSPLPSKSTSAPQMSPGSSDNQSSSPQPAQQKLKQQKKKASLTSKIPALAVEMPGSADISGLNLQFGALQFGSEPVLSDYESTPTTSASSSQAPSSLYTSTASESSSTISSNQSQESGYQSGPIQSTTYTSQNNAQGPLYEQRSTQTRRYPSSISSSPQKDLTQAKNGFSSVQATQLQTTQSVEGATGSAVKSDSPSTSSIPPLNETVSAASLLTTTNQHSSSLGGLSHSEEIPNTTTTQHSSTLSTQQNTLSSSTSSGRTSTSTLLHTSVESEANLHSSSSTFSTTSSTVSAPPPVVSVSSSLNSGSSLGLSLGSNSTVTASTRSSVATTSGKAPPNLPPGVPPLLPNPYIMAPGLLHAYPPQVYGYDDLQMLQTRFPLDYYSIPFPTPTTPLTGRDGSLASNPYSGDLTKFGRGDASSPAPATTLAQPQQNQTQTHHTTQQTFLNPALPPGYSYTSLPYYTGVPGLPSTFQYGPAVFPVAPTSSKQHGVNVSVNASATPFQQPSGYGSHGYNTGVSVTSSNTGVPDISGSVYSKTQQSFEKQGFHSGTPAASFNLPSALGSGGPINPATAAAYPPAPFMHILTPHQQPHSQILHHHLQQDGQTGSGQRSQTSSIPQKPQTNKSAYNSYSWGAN
UniProt Q9Y4R8, sequence (Q9Y4R8 whole entry, looked up): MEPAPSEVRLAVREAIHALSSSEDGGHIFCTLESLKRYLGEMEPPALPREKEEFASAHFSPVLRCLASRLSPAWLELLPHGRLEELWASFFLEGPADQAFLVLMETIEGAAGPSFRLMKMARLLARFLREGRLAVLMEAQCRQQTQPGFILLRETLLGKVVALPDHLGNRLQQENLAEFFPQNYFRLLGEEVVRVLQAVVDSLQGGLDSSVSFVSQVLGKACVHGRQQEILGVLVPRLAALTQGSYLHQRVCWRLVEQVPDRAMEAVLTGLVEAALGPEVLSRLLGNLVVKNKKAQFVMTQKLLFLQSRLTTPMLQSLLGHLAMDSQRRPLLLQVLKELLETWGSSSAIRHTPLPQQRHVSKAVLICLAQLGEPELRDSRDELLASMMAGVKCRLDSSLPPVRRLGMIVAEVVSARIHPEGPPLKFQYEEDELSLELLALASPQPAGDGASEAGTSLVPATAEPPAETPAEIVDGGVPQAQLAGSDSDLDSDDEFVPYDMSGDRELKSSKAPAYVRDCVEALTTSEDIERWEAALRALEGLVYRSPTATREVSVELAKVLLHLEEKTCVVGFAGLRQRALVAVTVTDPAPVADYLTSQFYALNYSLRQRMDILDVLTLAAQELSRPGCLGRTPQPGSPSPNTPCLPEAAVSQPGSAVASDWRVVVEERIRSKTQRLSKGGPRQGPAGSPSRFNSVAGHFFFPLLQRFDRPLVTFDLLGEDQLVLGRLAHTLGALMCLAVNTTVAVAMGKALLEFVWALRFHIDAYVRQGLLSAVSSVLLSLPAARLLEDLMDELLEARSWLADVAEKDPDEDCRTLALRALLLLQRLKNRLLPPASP
UniProt Q13595, sequence (Q13595 whole entry, looked up): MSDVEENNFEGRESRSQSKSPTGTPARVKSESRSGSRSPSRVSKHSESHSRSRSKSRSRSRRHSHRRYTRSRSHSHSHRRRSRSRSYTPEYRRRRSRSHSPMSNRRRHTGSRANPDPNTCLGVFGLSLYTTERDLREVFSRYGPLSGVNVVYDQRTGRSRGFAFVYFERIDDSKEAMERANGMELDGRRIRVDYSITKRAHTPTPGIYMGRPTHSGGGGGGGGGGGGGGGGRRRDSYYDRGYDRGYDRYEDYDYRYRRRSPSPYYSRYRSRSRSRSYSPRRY
UniProt A6NFQ2, sequence (A6NFQ2 whole entry, looked up): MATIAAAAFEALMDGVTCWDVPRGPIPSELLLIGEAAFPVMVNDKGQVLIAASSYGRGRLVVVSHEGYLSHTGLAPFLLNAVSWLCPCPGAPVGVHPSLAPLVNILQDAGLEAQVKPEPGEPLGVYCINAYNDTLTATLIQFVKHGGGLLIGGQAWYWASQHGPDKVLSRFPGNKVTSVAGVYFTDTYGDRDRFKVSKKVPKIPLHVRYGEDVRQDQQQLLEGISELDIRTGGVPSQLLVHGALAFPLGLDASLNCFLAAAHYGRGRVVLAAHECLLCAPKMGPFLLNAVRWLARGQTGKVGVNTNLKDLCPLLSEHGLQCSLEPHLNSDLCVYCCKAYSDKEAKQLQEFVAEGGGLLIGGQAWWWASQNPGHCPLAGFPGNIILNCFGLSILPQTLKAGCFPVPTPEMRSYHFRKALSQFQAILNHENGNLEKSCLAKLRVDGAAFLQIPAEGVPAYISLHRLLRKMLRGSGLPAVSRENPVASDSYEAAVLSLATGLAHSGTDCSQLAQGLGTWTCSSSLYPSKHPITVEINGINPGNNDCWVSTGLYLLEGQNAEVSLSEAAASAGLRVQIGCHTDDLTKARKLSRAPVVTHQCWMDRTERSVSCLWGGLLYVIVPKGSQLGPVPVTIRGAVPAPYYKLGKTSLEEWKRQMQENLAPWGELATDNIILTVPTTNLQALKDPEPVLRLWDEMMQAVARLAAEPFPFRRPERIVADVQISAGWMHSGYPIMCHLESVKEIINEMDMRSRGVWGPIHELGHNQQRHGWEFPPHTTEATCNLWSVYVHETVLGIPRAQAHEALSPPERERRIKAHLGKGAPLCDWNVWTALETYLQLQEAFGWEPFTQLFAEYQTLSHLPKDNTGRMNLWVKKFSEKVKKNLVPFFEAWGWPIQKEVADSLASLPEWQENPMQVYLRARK

| Target | log2 fold change (erlotinib) | log2 fold change [1] | log2 fold change [2] | log2 fold change [3] | log2 fold change [4] | log2 fold change [5] | log2 fold change [6] | log2 fold change [7] | log2 fold change [8] | log2 fold change (IRAK-1-4 Inhibitor I) | log2 fold change (ibrutinib) | log2 fold change [9] | log2 fold change (ralimetinib) | log2 fold change [10] | log2 fold change [11] | log2 fold change [12] | log2 fold change [13] | log2 fold change [14] | log2 fold change [15] | log2 fold change [16] |
| --- | --- | --- | --- | --- | --- | --- | --- | --- | --- | --- | --- | --- | --- | --- | --- | --- | --- | --- | --- | --- |
| TP53RK (UniProt Q96S44) | -0.005 | 0.025 | 0.038 | -0.24 (active) | -0.37 (active) | -0.03 | 0.042 | 0.014 | -0.022 | -0.008 | 0.02 | -0.059 | 0.019 | -0.008 | 0.007 | -0.013 | -0.004 | 0 | -0.02 | -0.071 |
| TSPAN13 (UniProt O95857) | 0.002 | 0.053 | 0.06 | 0.003 | -0.002 | 0.008 | -0.167 | 0.202 | -0.053 | -0.051 | 0.018 | -0.001 | -0.048 | -0.044 | -0.083 | 0.102 | 0.036 | 0.088 | 0 | -0.043 |
| TPM4 (UniProt P67936) | 0.028 | 0.048 | 0.005 | 0.058 | -0.012 | 0.001 | 0.009 | -0.064 | -0.012 | 0.028 | -0.019 | -0.021 | 0.003 | -0.023 | -0.023 | -0.038 | 0.012 | 0.01 | 0.013 | 0.006 |
| TELO2 (UniProt Q9Y4R8) | 0.023 | 0.006 | -0.035 | 0.025 | 0.048 | 0 | 0.011 | -0.031 | 0.002 | 0.009 | -0.023 | 0 | 0.019 | -0.052 | 0.002 | 0.029 | -0.015 | 0.006 | 0.014 | 0.017 |
| TMEM199 (UniProt Q8N511) | 0.002 | -0.03 | -0.034 | 0.032 | 0.018 | -0.013 | -0.087 | -0.065 | 0.027 | -0.033 | 0.067 | 0.001 | -0.001 | -0.078 | -0.003 | 0.001 | -0.275 (active) | -0.043 | -0.016 | 0.009 |
| TRA2A (UniProt Q13595) | -0.164 | -0.261 | -0.092 | -0.03 | -0.137 | 0.038 | -0.024 | 0.083 | -0.234 | -0.102 | 0.127 | -0.018 | -0.079 | -0.013 | 0.21 | -0.027 | 0.039 | 0.056 | 0.019 | -0.007 |
| UBAP2L isoform 5 (UniProt Q14157) | -0.021 | -0.019 | 0.035 | 0.008 | 0.027 | -0.184 | 0.065 | 0.009 | -0.023 | 0.065 | 0.024 | 0.028 | -0.026 | -0.055 | 0.019 | 0.009 | 0.024 | -0.529 (active) | -0.009 | 0.003 |
| TCAF2 (UniProt A6NFQ2) | -0.006 | -0.218 | -0.003 | -0.059 | -0.038 | -0.027 | -0.033 | -0.022 | -0.047 | -0.005 | 0.009 | -0.009 | 0.078 | -0.017 | 0.013 | 0.022 | 0.055 | -0.005 | -0.021 | 0.063 |
